These results are taken from PubChem BioAssay (NCI).

Each structure is given as a SMILES string. This is part of a sample that, as a whole, favours compounds with a hit. Of some 83,000 tested, about 20% had one in any assay.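 Step 1: grow cells in 96-well plates. Step 2: add test compound at a single concentration. Step 3: incubate 48 h. Step 4: record percent growth.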 Values without a mark were called inactive. Activity calls are given as the source filed them. The calls were made as follows: active = growth percent below 10; inactive = the rest.

The assay has as its system HL-60(TB) leukemia. Put plainly: NCI-60 one-dose screen, 48 h (100 = growth as untreated, 0 = no growth, -100 = all killed). Conditions: 10 µM unless noted.
As for `COc1cc2nnn3c4ncccc4c(N=O)c3c2cc1OC`, the growth is -31.5% (active).
Turning to `S=C(Cc1ccc(-c2ccccc2)cc1)N1CCOCC1`, the growth is 98.9%.
For the molecule `COc1ccc(/C=C/c2nc3ccccc3nc2/C=C/c2ccc(OC)cc2)cc1`, the growth is 105%.
Consider `CC(=O)c1cc(C(=O)c2ccc3c(c2)Sc2ccccc2N3)c2cc(C)ccn12`, for which the growth is 2.96% (active).
As for `CCCCCCCCCC1=NC(C)(C)CN1C(C)(C)CO`, the figure is -20.8% (active); as for `COCCn1cc(-c2nc(-c3cc4cccnc4n3C)cs2)c2cc(OC)ccc21`, 82.6%.
For the molecule `CC(=O)CC(c1cccs1)c1c(-c2ccccc2)[nH]c2ccccc12` (stereo unspecified), the growth is 99.8%.
With `O=c1ccn(Cc2cn(-c3c4ccccc4nc4ccccc34)nn2)c(=O)[nH]1` the figure was 75.7%.
With `CCOC(=O)C1CSC(C)(C(=O)OCC)N1` (stereo unspecified) the figure was 83.8%; with `COc1ccccc1CNCCCN1C(=O)c2ccc3c4c(ccc(c24)C1=O)C(=O)N(CCCNCCNCCCN)C3=O`, 0.848% (active).
With `CC(C)N(C(=S)SSC(=S)N(C(C)C)C(C)C)C(C)C` the figure was 122%; with `C#CCOc1cccc(Nc2ncnc3cc(NC(=O)CCl)ccc23)c1`, -62.2% (active); with `Cc1cc(N2CCCCC2)nc(NCc2cc(Nc3ccnc4cc(Cl)ccc34)ccc2F)n1`, -65.7% (active).
For `N#C/C=C(\c1ccc([N+](=O)[O-])cc1)n1nnc2cc(Cl)c(Cl)cc21`, the growth is 13.3%.
As for `CC1=NN(c2ccccc2)C(=O)C1C(=O)c1ccccc1` (stereo unspecified), the figure is 68.5%; as for `COc1ccc(C2=NN(C=O)C(c3ccc(Oc4nc5c(c(=O)n(C)c(=O)n5C)n4C)c(OC)c3)C2)cc1` (stereo unspecified), 90.3%.
